Results taken from PubChem BioAssay (NCI).
Compounds without any hit were thinned out: in the full panel of roughly 83,000, 20% have a hit.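 Interpretation: 100, growth as untreated; towards 0, rising growth inhibition; 0, no net growth; 0 to -100, cell death. Compounds scoring below 10 were considered active.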 Unmarked numbers belong to inactive results. Activity calls are given as the source filed them.

Tests used:
Assay in all cases: NCI-60 one-dose screen, 48 h (100 = growth as untreated, 0 = no growth, -100 = all killed)
Conditions in all cases: 10 µM unless noted
HCT-15 colon = system: HCT-15 colon
HT29 colon = system: HT29 colon
SNB-75 CNS = system: SNB-75 CNS
SNB-19 CNS = system: SNB-19 CNS
U251 CNS = system: U251 CNS
PC-3 prostate = system: PC-3 prostate
SK-MEL-5 melanoma = system: SK-MEL-5 melanoma
UACC-62 melanoma = system: UACC-62 melanoma
LOX IMVI melanoma = system: LOX IMVI melanoma
SK-MEL-28 melanoma = system: SK-MEL-28 melanoma
SK-MEL-2 melanoma = system: SK-MEL-2 melanoma
EKVX NSCLC = system: EKVX NSCLC
SN12C renal = system: SN12C renal
UO-31 renal = system: UO-31 renal
TK-10 renal = system: TK-10 renal
ACHN renal = system: ACHN renal
CAKI-1 renal = system: CAKI-1 renal
A498 renal = system: A498 renal
CCRF-CEM leukemia = system: CCRF-CEM leukemia
MOLT-4 leukemia = system: MOLT-4 leukemia

Row | Compound | growth (HCT-15 colon) | growth (HT29 colon) | growth (SNB-75 CNS) [%] | growth (SNB-19 CNS) | growth (U251 CNS) | growth (PC-3 prostate) | growth (SK-MEL-5 melanoma) | growth (UACC-62 melanoma) | growth (LOX IMVI melanoma) | growth (SK-MEL-28 melanoma) | growth (SK-MEL-2 melanoma) | growth (EKVX NSCLC) | growth (SN12C renal) | growth (UO-31 renal) | growth (TK-10 renal) | growth (ACHN renal) | growth (CAKI-1 renal) | growth (A498 renal) | growth (CCRF-CEM leukemia) | growth (MOLT-4 leukemia)
1 | FC(F)(F)c1cc(Nc2cccc(Oc3ccc(NC4=NCCN4)nc3)c2)ccc1Cl | -71.4% (active) | 4.39% (active) | 10.7 | 9.09% (active) | -7.18% (active) | -36.5% (active) | 4.94% (active) | -45.5% (active) | -94.8% (active) | 29.4% | 5.11% (active) | 12.6% | -24.8% (active) | 21.9% | 27.5% | 1.37% (active) | 16.2% | 37.9% | 14.6% | 9.2% (active)
2 | COc1cc2c(cc1OC)C(Sc1ccc(F)cc1)c1c(nc(N)c(C#N)c1N)O2 (stereo not given) | -70.7% (active) | 5.15% (active) | 52.9 | -82.5% (active) | -77.5% (active) | -84% (active) | -82.5% (active) | -74.2% (active) | -91.1% (active) | -71.9% (active) | -6.24% (active) | -86.6% (active) | -86.5% (active) | -98.1% (active) | -30.1% (active) | -99.3% (active) | -58.4% (active) | -42.8% (active) | -13.6% (active) | 0.279% (active)
3 | COc1c(N2CC3CCCNC3C2)c(F)cc2c(=O)c(C(=O)N/N=C/c3ccccc3)cn(C3CC3)c12 (stereo not given) | 76.3% | 72.6% | 88.7 | 101% | 94.7% | 86.9% | 87.8% | 105% | 83.7% | 94.3% | 111% | 94.7% | 91.5% | 86.4% | 99.5% | 105% | 91.9% | 74.9% | 78.2% | 79.3%
4 | CC1=NC2=NN3C(=NN2C(c2ccccc2)=C1)N=NC(c1ccc(Br)cc1)=C3c1ccc(Br)cc1 | 103% | 105% | 117 | 98.1% | 103% | 97.1% | 106% | 89.9% | 100% | 105% | 103% | 96% | 101% | 80.1% | 128% | 99.3% | 95.7% | 98.7% | 106% | 99.8%
5 | COc1ccc(C2CC(c3ccc(Nc4nc(NCCO)nc(N5CCOCC5)n4)cc3)=Nc3c(N)nc(N)nc3N2)cc1 (stereo not given) | 100% | 102% | 86.4 | 102% | 95.5% | 105% | 96.2% | 104% | 103% | 108% | 107% | 107% | 96.9% | 93.7% | 115% | 102% | 94.3% | 87.9% | 105% | 102%
6 | Brc1ccccc1/C=N/Nc1nc(N/N=C/c2ccccc2Br)nc(N2CCOCC2)n1 | 81.1% | 74% | 132 | 101% | 96.5% | 84% | 69.6% | 102% | 103% | 99.3% | 96.3% | 80.2% | 98.8% | 78.6% | 99.4% | 93.6% | 109% | 50.2% | 80.1% | 72.6%
7 | Cn1ccnc1C(=O)/C=C/C=C/c1ccc(C(=O)Nc2ccc(F)cc2)cc1 | -36.8% (active) | 0.045% (active) | 51.7 | 39.6% | -1.47% (active) | 41.8% | 30.4% | 32.8% | -65.7% (active) | 39.7% | 90.8% | 33.4% | 1.94% (active) | 44.3% | 61.2% | 21.9% | 37.2% | 62% | 10.3% | 12.3%
